According to PubChem BioAssay AID1159580 (chemical genetic matrix, 2015):
“And” between values parts separate entries of the source, which are not always exact repeats. Equal entries are not always repeated. Among all 5,500 compounds or so, about 2,000 (36%) were called active. Not shown: some 18% with an inconclusive outcome. No stated cut-off is given here; in the data, active means normalized growth mostly below about 0.91 (no sharp cut-off); inconclusive means no clear call, values can overlap the other calls; inactive means mostly above about 0.92. The list shows a part of the results.

Assay: chemical genetic growth profiling, strain panel (AID 1159580);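 further: tested at 20 µM; growth read once vehicle control cultures reached saturation at 30 °C; 1 = growth at the plate median or of vehicle wells; lower values mean less growth of the strain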
Conditions: S. cerevisiae deletion strains, growth OD

Measured: normalized growth

CC1(C)CC2C1CCC1(C)OC2(C)CCC1O (stereo not given)
inactive: locus YAL021C, strain ccr4, hits give low values 1.02 | locus YAL026C, strain drs2, hits give low values 1.05 | locus YAL030W, strain snc1, hits give low values 1.03 | locus YBL061C, strain skt5, hits give low values 1.03 | locus YBR009C, strain hhf1, hits give low values 1.03 | locus YBR021W, strain FUR4, hits give low values 1.03 | locus YBR023C, strain chs3, hits give low values 1.03 | locus YBR171W, strain sec66, hits give low values 1.03 | locus YBR229C, strain ROT2, hits give low values 1.02 | locus YBR231C, strain swc5, hits give low values 1.02 | locus YBR279W, strain paf1, hits give low values 1.02 | locus YCL011C, strain gbp2, hits give low values 1.02 | locus YCL016C, strain dcc1, hits give low values 1.01 | locus YCL029C, strain bik1, hits give low values 1.01 | locus YCL061C, strain MRC1, hits give low values 1.03 | locus YCL069W, strain vba3, hits give low values 1.03 | locus YCR088W, strain abp1, hits give low values 1.02 | locus YDL005C, strain med2, hits give low values 1.03 | locus YDL035C, strain GPR1, hits give low values 0.989 | locus YDL040C, strain nat1, hits give low values 1.01 | locus YDL074C, strain BRE1, hits give low values 1.02 | locus YDL101C, strain DUN1, hits give low values 1.03 | locus YDL185W, strain tfp1, hits give low values 1.01 | locus YDL192W, strain arf1, hits give low values 1 | locus YDR001C, strain nth1, hits give low values 1.02 | locus YDR069C, strain doa4, hits give low values 1.02 | locus YDR101C, strain arx1, hits give low values 0.993 | locus YDR137W, strain rgp1, hits give low values 1.03 | locus YDR159W, strain sac3, hits give low values 1.03 | locus YDR162C, strain NBP2, hits give low values 1.02 | locus YDR195W, strain ref2 1.02 | locus YDR297W, strain sur2, hits give low values 1.04 | locus YDR318W, strain mcm21, hits give low values 0.994 | locus YDR334W, strain swr1, hits give low values 1.03 | locus YDR335W, strain msn5, hits give low values 1.02 | locus YDR388W, hits give low values 1.01 | locus YDR392W, strain spt3, hits give low values 0.958 | locus YDR502C, strain sam2, hits give low values 1.03 | locus YEL003W, strain gim4, hits give low values 1.02 | locus YEL037C, strain rad23, hits give low values 1.02 | locus YEL061C, strain CIN8 (second series), hits give low values 1.02 | locus YER015W, strain faa2, hits give low values 1.04 | locus YER016W, strain bim1, hits give low values 1.02 | locus YER110C, hits give low values 1.01 | locus YER111C, strain swi4, hits give low values 1.02 | locus YER155C, strain BEM2 (second series), hits give low values 1.04 | locus YER155C, strain BEM2, hits give low values 0.996 | locus YER167W, strain BCK2, hits give low values 1 | locus YFR010W, strain ubp6, hits give low values 1.04 | locus YGL078C, strain dbp3, hits give low values 1.03 | locus YGL086W, strain mad1, hits give low values 1.02 | locus YGL167C, strain pmr1, hits give low values 1.03 | locus YGL173C, strain kem1, hits give low values 1.04 | locus YGL227W, strain vid30, hits give low values 1.01 | locus YGL240W, strain doc1, hits give low values 1.03 | locus YGL248W, strain PDE1, hits give low values 1.07 | locus YGL253W, strain hxk2, hits give low values 1.04 | locus YGR135W, strain pre9, hits give low values 1.08 | locus YGR229C, strain SMI1, hits give low values 0.978 | locus YGR252W, strain gcn5, hits give low values 1.11 | locus YHR013C, strain ard1, hits give low values 1.06 | locus YHR027C, strain rpn1, hits give low values 1.05 | locus YHR030C, strain SLT2, hits give low values 0.992 and 1.02 | locus YHR079C, strain IRE1 (second series), hits give low values 1.01 | locus YHR079C, strain IRE1, hits give low values 1.02 | locus YHR094C, strain hxt1, hits give low values 1.02 | locus YHR129C, strain ARP1, hits give low values 1.01 | locus YHR142W, strain chs7, hits give low values 1.02 | locus YHR200W, strain rpn10, hits give low values 1.03 | locus YIL066C, strain RNR3, hits give low values 1.01 | locus YIL073C, strain SPO22, hits give low values 1.02 | locus YIL125W, strain kgd1, hits give low values 0.999 | locus YIR030C, strain dcg1, hits give low values 1 | locus YJL092W, strain hpr5, hits give low values 1.03 | locus YJL095W, strain BCK1 (second series), hits give low values 1.03 | locus YJL095W, strain BCK1, hits give low values 1.09 and 1.03 | locus YJL115W, strain asf1, hits give low values 1.03 | locus YJL129C, strain trk1, hits give low values 1.05 | locus YJL134W, strain LCB3, hits give low values 1 | locus YJL154C, strain vps35, hits give low values 1.03 | locus YJL164C, strain tpk1, hits give low values 1.01 | locus YJL166W, strain qcr8, hits give low values 1.03 | locus YJL168C, strain set2, hits give low values 1.01 | locus YJL187C, strain SWE1 (second series), hits give low values 1.05 | locus YJR043C, strain POL32, hits give low values 0.976 | locus YJR066W, strain TOR1, hits give low values 0.959 | locus YJR075W, strain HOC1, hits give low values 1.01 | locus YKL009W, strain mrt4, hits give low values 0.984 | locus YKL068W, hits give low values 1 | locus YKL085W, strain MDH1 (second series), hits give low values 0.978 | locus YKL085W, strain MDH1, hits give low values 0.978 | locus YKL160W, strain elf1, hits give low values 1 | locus YKL190W, strain CNB1, hits give low values 1 | locus YKR001C, strain vps1, hits give low values 1.03 | locus YKR026C, strain gcn3, hits give low values 1.03 | locus YKR091W, strain srl3, hits give low values 1.01 | locus YLL001W, strain dnm1, hits give low values 0.991 | locus YLL026W, hits give low values 1.02 | locus YLL041C, strain sdh2, hits give low values 1.02 | locus YLR027C, strain aat2, hits give low values 1.02 | locus YLR039C, strain RIC1, hits give low values 1.05 | locus YLR058C, strain SHM2, hits give low values 1.03 | locus YLR102C, strain apc9, hits give low values 1 | locus YLR113W, strain HOG1, hits give low values 1.03 | locus YLR221C, strain rsa3, hits give low values 1.04 | locus YLR258W, strain gsy2, hits give low values 1.01 | locus YLR262C, strain YPT6 (second series), hits give low values 1.03 | locus YLR268W, strain sec22, hits give low values 0.981 | locus YLR320W, strain mms22, hits give low values 1.04 | locus YLR330W, strain CHS5, hits give low values 1 | locus YLR342W, strain FKS1 (second series), hits give low values 0.993 | locus YLR342W, strain FKS1, hits give low values 1.03 | locus YLR357W, strain rsc2, hits give low values 1.04 | locus YLR370C, strain arc18, hits give low values 1.02 | locus YLR371W, strain rom2, hits give low values 1.02 | locus YLR384C, strain iki3, hits give low values 1.02 | locus YLR418C, strain cdc73, hits give low values 1.08 | locus YML016C, strain PPZ1, hits give low values 1.01 | locus YML032C, strain rad52, hits give low values 1.02 | locus YML120C, strain ndi1, hits give low values 1.01 | locus YML124C, strain tub3, hits give low values 1.01 | locus YMR058W, strain fet3, hits give low values 1.04 | locus YMR078C, strain ctf18, hits give low values 1.02 | locus YMR125W, strain sto1, hits give low values 1.05 | locus YMR129W, hits give low values 1.01 | locus YMR205C, strain PFK2, hits give low values 1.04 | locus YMR223W, strain ubp8, hits give low values 1.01 | locus YMR231W, strain pep5, hits give low values 1.02 | locus YMR263W, strain SAP30, hits give low values 1.02 | locus YMR307W, strain GAS1, hits give low values 1.03 | locus YNL067W, strain RPL9B, hits give low values 1.04 | locus YNL071W, strain lat1, hits give low values 1.02 | locus YNL183C, strain NPR1, hits give low values 0.969 | locus YNL209W, strain ssb2, hits give low values 1.02 | locus YNL233W, strain BNI4, hits give low values 1.07 | locus YNL248C, strain rpa49, hits give low values 1.03 | locus YNL250W, strain rad50, hits give low values 1.04 | locus YNL271C, strain bni1, hits give low values 1.01 | locus YNL298W, strain CLA4, hits give low values 1.01 | locus YNL307C, strain MCK1, hits give low values 1.02 | locus YNL322C, strain KRE1 (second series), hits give low values 1.02 | locus YNR049C, strain mso1, hits give low values 1.06 | locus YNR052C, strain pop2, hits give low values 1.03 | locus YOL012C, strain htz1 1.1 | locus YOL147C, strain pex11, hits give low values 1.02 | locus YOR001W, strain rrp6, hits give low values 1.03 | locus YOR061W, strain CKA2, hits give low values 0.999 | locus YOR069W, strain VPS5, hits give low values 1 | locus YOR070C, strain gyp1, hits give low values 1.02 | locus YOR080W, strain dia2, hits give low values 1.05 | locus YOR083W, strain WHI5, hits give low values 1 | locus YOR106W, strain vam3, hits give low values 1 | locus YOR136W, strain idh2, hits give low values 1.02 | locus YOR144C, strain elg1, hits give low values 1 | locus YOR184W, strain ser1, hits give low values 0.981 | locus YOR231W, strain MKK1, hits give low values 1.02 | locus YOR265W, strain rbl2, hits give low values 1.03 | locus YOR270C, strain vph1, hits give low values 1.07 | locus YOR290C, strain snf2, hits give low values 1.01 | locus YOR316C, strain cot1, hits give low values 1.02 | locus YPL051W, strain arl3, hits give low values 1 | locus YPL078C, strain atp4, hits give low values 1.01 | locus YPL106C, strain sse1, hits give low values 1.04 | locus YPL240C, strain hsp82, hits give low values 1.02 | locus YPL256C, strain CLN2, hits give low values 1.03 | locus YPR119W, strain clb2, hits give low values 1 | locus YPR141C, strain kar3, hits give low values 0.987 | locus YPR163C, strain tif3, hits give low values 1.02 | locus YPR167C, strain met16, hits give low values 1.01 | strain wtn01, hits give low values 1
